# From PubChem BioAssay (NCI)
# About 83,000 compounds went through this panel and 20% of them were active in at least one assay; those are over-represented in the sample as a whole.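 48-hour exposure, single concentration, 96-well plates; percent growth endpoint where 0 means no net growth. Active: below 10.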 A number with no mark means an inactive call. Active and inactive are the calls of the source.
# System: LOX IMVI melanoma
# Test: NCI-60 one-dose screen, 48 h (100 = growth as untreated, 0 = no growth, -100 = all killed)
# Conditions: 10 µM unless noted
row,Compound,growth
1,COc1cc(/C=C/C(=O)c2ccc(Nc3ncnc4ccccc34)cc2)cc(OC)c1,5.65% (active)
2,COc1ccc(C(=O)c2cc3c(N)c(C(=O)Nc4cccc(OC)c4)sc3nc2C)cc1,36.6%
3,CCC(C)N(CCNc1cc(OC)cc2cccnc12)CCC(C)C (stereo not drawn),86%
4,S=c1[nH]cccc1-c1nnc2n1Nc1nc3ccccc3cc1CS2,98.6%
5,NC(=O)C1(N2CCCCC2)CCN(CCCC(=O)c2ccc(F)cc2)CC1,42.4%
6,O=S(=O)(c1cccc(NC2=Nc3cccc4cccc2c34)c1)N1CCCC1,66.7%
7,OC1(c2ccc(Cl)c(C(F)(F)F)c2)CCN(CCCC(c2ccc(F)cc2)c2ccc(F)cc2)CC1,-96.1% (active)
8,O=c1[nH]nc(-c2ccc(Br)cc2)cc1Cc1ccc(O)cc1,97.4%
9,N/C(=N\N=C\c1cc2ccccc2s1)N/N=C/c1cc2ccccc2s1,100%
10,COc1ccc(C(=O)c2cc3c(N)c(C(=O)Nc4ccc(Br)cc4)sc3nc2C)cc1,84.5%
11,CC1=NNC(=O)C1CCC(=O)N/N=C(\C)c1ccc2ccccc2c1 (stereo not drawn),99.5%
12,O=C(O)c1cn(C2CC2)c2cc(N3CCN(C(=O)C[n+]4cccc5ccccc54)CC3)c(F)cc2c1=O,20.7%
13,COc1ccc(Cn2nc(-c3ccccc3)c3c2CCc2cnoc2-3)cc1,72.8%
14,O=C(O)CNC(=O)CN1C(=O)c2ccccc2C1=O,95%
15,O=C1CCCCCCCCC(O)C(O)CCCC(c2cccs2)O1 (stereo not drawn),96.5%
16,CC1CCN(C(=O)OCc2nc3nc(Cl)nc(N4CCOCC4)c3[nH]2)CC1,-86.4% (active)
17,COc1cc(C2CC(c3cccc(Nc4ccncc4)c3)=NN2c2cc(Cl)cc(Cl)c2)cc(OC)c1OC (stereo not drawn),-90.9% (active)
18,COC(=O)Nc1ccc(NC(=O)OC)cc1,99%
19,COc1ccc(C(=O)c2cc3c(N)c(C(=O)Nc4cccc(Cl)c4C)sc3nc2C)cc1,21.9%

row,Compound,growth
1,COc1ccc(-c2nc(SC)nc(N3CCOCC3)c2C#N)cc1,96.1%
2,CC(=O)NCCCS(=O)(=O)O,94.4%
3,Cn1c(COC(=O)NCCN2CCOCC2)nc2c(N3CCOCC3)nc(-c3ccccc3)nc21,-87.2% (active)
4,CC(C)Sc1nc(NN)c(C#N)c(-c2ccccc2)n1,96.7%
5,COc1ccc(-c2nc(SCC(C)C)nc(N/N=C(/C)c3ccc(OC)c(OC)c3)c2C#N)cc1,84.3%
6,COc1cc2nnn3c4ncccc4c(N=O)c3c2cc1OC,58.9%
7,COc1ccccc1-c1c(-c2ccc(Cl)cc2)c2cc3c(cc2[nH]c1=O)OCCO3,73.9%
8,O=S(=O)(NCCNc1nccc(-c2c(-c3ccc(F)c(O)c3)nc3sccn23)n1)c1ccccc1,27.7%
9,CC(C)(O)C1CCCN1C(=O)c1ccccc1I (stereo not drawn),101%
10,O=C(OCc1nc2nc(Cl)nc(N3CCOCC3)c2[nH]1)n1ccnc1,-77.1% (active)
11,Cc1c([N+](=O)[O-])cc(C(C)(C)C)cc1[N+](=O)[O-],97.2%
12,O=C(N/N=C/c1ccc(F)cc1)c1ccccc1Nc1cccc(C(F)(F)F)c1,86.6%
13,COc1cccc(/C=C2\COc3ccc(-c4ccccc4)cc3C2=O)c1,-85.5% (active)
14,CN1CCN(c2cc(F)c(NC3=C(Cl)C(=O)c4ncccc4C3=O)c(F)c2)CC1,-70.3% (active)
15,Cc1cc(NC(=O)c2cnc(N3CCN(CCOCCOCCOCCOCCC(=O)N[C@H](C(=O)N4C[C@H](O)C[C@H]4C(=O)N[C@@H](C)c4ccc(-c5scnc5C)cc4)C(C)(C)C)CC3)cn2)c2ncccc2c1,-85.8% (active)
16,COc1ccc(-c2ncc(-c3ccccc3)[nH]2)cc1OC,116%
17,O=C(CN1CCOCC1)Nc1ccc2ncnc(Nc3ccc(Oc4cccc(F)c4)c(Cl)c3)c2c1,80.4%
18,O=C1Nc2c(ccc(Cl)c2Cl)/C1=C/c1ccc(F)cc1,81.2%
19,COc1ccc(-c2nc(N/N=C/c3c[nH]c4ccccc34)nc(N3CCOCC3)c2C#N)cc1,102%
